Pf growth 48h: inhibits P. falciparum growth in the first generation, 48 h. 310,000 tested, 5.9% active. P. falciparum luciferase growth in erythrocytes, 48 h. Potency, µM (highest dose often 28.7 µM), without a hit: top-dose activity change, negative = inhibition, usual class: inhibitors. AID 504832; further: potency means the concentration at half of the fitted maximal effect; on the % scale 0 is the no-effect control and ±100 the full control effect
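Luminescence readout; reporter = integrated firefly luciferase in P. falciparum. RBC culture at 2% hematocrit, 0.1% parasitemia final, 37 C/5% CO2; decreased signal taken as growth inhibition.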
Shiga toxin inh: blocks Shiga toxin action in Vero cells | Vero cells, Shiga toxin protein synthesis inhibition reporter | inhibition, % at 38.7 µM | 290,000 tested, 9.2% active | AID 2315; in the data active means inhibition mostly above about 28%, no sharp cut-off; inactive means mostly below about 43%; further: 0% is about no effect
HCV inhibitor: blocks hepatitis C virus. Huh7.5.1 HCVcc-Cre infection, luciferase reporter, 44 h. Potency, µM (highest dose often 41.8 µM), inactives show at the highest dose activity change, negative = inhibition, most hits filed as inhibitors. 340,000 tested, 3.4% active. AID 651820; further: potency means the concentration at half of the fitted maximal effect; on the % scale 0 is the no-effect control and ±100 the full control effect
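Cells seeded at 1,000/well and cultured 4 h, then compounds added followed by HCVcc-Cre virus (~0.5 moi). After 44 h further culture, luciferase substrate was added, plates held 15 min at room temperature, and luminescence read for 15 sec.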
Cycloheximide cs: counter-screen hit for Shiga toxin inhibitors, cycloheximide; cell reporter, cycloheximide protein synthesis inhibition counterscreen; max response, %; 300,000 tested, 12% active; in the data active means max response mostly above about 13%, no sharp cut-off; inactive means mostly below about 14%; further: read at 38.3 µM for the half of the compounds with a filed dose; 0% is about no effect
HCMV inh: inhibitors of human cytomegalovirus | HFF cells, HCMV-luciferase reporter, 72 h; hits give low values | activity change, negative = inhibition, % at 57.5 µM | 410,000 tested, 4.5% active | AID 1259415; in the data active means activity change below about -60%; inconclusive means no clear call, values can overlap the other calls; inactive means above about -39%; further: on the % scale 0 is the no-effect control and ±100 the full control effect
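Cell-based, HFFs, 1000 cells/well, 16 h 37C; cpds in DMSO + HCMV-luc, MOI 1 PFU/cell; 72 h 37C; OneGlo luminescence after 5 min RT; norm. to buffer vs Salinomycin 10uM.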
Pf growth 96h: P. falciparum growth inhibition at 96 hours; P. falciparum luciferase reporter growth, 96 h; Potency, µM (series often up to 28.7 µM), for the others: top-dose activity change, negative = inhibition, hits mostly inhibitors; 320,000 tested, 6.9% active; AID 504834; further: potency means the concentration at half of the fitted maximal effect; on the % scale 0 is the no-effect control and ±100 the full control effect
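Compounds incubated with erythrocytes infected by luciferase-expressing P. falciparum (2% hematocrit, 0.05% parasitemia final) for 96 hours, 37 C in 5% CO2. Growth inhibition scored as decreased luciferase luminescence.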
* hit, by the source's call; ? = inconclusive; . = no result shown; ! = not confirmed by another sample; [ ] = another dose, or the depositor's remark. Sampled rows, rich in hits. Any-hit rate of the full collection: about 21%. Unless noted, the call rests on the fitted dose curve; in most records, active means well fitted inhibition curve with a large enough effect; inconclusive means small, poorly fitted or top-dose-only effect, or another doubt; inactive means no such curve, though single readings can be large or run the other way.

SMILES | Pf growth 48h | Shiga toxin inh | HCV inhibitor | Cycloheximide cs | HCMV inh | Pf growth 96h
C=C1[C@H](C)CN[C@H]1CCO | . | . | 55% | . | -26 | .
COc1ccc(C2=NOC(C)(c3nnc(-c4ccc(F)cc4)o3)C2)cc1 (stereo not given) | 3% | -4 | -9% | -5 | 7 | 79%
CC1CCN(c2nc3ccc(C(=O)NCc4ccccc4Cl)cc3s2)CC1 | . | . | . | . | 18 | .
Cc1cccc2sc(NC(=O)CCNS(=O)(=O)c3cccs3)nc12 | -23% | -6 | -21% | 1 | 26 | -19%
O=C(Nc1ccc(N2CCCC2)cc1)c1ccc([N+](=O)[O-])cc1Cl | 32% | -9 | -3% | -1 | -35 | 15%
N=c1c2c(n(Cc3ccc(Cl)cc3)c3c1CCC3)CCC2 | 0.21µM* | -5 | ? | -5 | -102* | 25%
COc1ccccc1C(=O)NCCCNc1ccc([N+](=O)[O-])cc1 | 1% | -13 | 2% | -2 | -22 | 13µM*
CCOC(=O)C1=C(c2ccccc2)Nc2ncnn2C1c1cc(OC)cc(OC)c1OC (stereo not given) | ? | -10 | -5% | -7 | 63 | ?
CCc1ccc(NC(=O)CSc2nc3ccccc3nc2N2CCCCC2)cc1 | ? | 14 | -7% | 22* | -37 | ?
COc1ccc(-c2noc(CCC(=O)NC3CCCCC3)n2)cc1 | 25% | -7 | ? | 10 | 15 | 12µM*
C=CCNc1ncnc2c1cnn2-c1ccc(Cl)cc1 | 184% | 52* | -18% | 33* | 145 | 430%
CCOC(=O)C(C)Sc1nc(-c2cccs2)ccc1C#N (stereo not given) | -15% | 104 | 14µM* | 25* | 47 | 20%
CCc1nnc(NC(=O)c2cc(=O)c3cc(C)ccc3o2)s1 | . | . | . | . | 25 | .
O=C(CNc1cccc2ccccc12)N/N=C/c1ccc([N+](=O)[O-])cc1 | 18% | 29 | 11% | -2 | 7 | 26%
Cc1ccc2nc(SCC(=O)NCC3CCCO3)c(C#N)cc2c1 (stereo not given) | 49% | 3 | 3% | -3 | -26 | .
CCN1CCN(C(c2ccccc2Cl)c2c(O)cc(C)n(Cc3ccco3)c2=O)CC1 (stereo not given) | . | . | . | . | 0 | .
O=C1COc2ccc(S(=O)(=O)CCC(=O)N3CCN(c4cccc(C(F)(F)F)c4)CC3)cc2N1 | -10% | 0 | ? | -10 | -68* | ?
NC(=O)c1c(/N=C/c2cccnc2)sc2c1CCCC2 | 0% | 47* | -11% | 25* | -27 | 45%
CC1(CCc2ccccc2)NC(=S)N(c2ccccc2)N1 (stereo not given) | 12% | 42* | 8% | 40* | 40 | ?
Cn1c(SCC(=O)Nc2ccc(Cl)cc2F)nnc1-c1ccco1 | -13% | -10 | -17% | -1 | -9 | ?
COC(=O)c1c(NC(=O)c2ccc(OC)cc2OC)sc2c1CCCCC2 | . | . | . | . | -1 | .
CCOc1ccc(CCNC(=O)CSCc2nc(-c3cccc(C)c3)oc2C)cc1OCC | . | . | . | . | -24 | .
Cn1cccc1/C=N/NC(=O)c1cc2ccccc2cc1O | ? | 67* | ? | 21* | 18 | 0%
CNc1nc(Nc2ccc(C)cc2C)c2sccc2n1 | . | . | . | . | -63* | .
CCC(C)c1ccccc1NC(=O)COC(=O)c1ccc(N2CCCC2)c([N+](=O)[O-])c1 (stereo not given) | 4% | -13 | 4% | -2 | -10 | -4%
SMILES | Pf growth 48h | Shiga toxin inh | HCV inhibitor | Cycloheximide cs | HCMV inh | Pf growth 96h
FC(F)(F)c1ccc(Nc2cc3c(cn2)ncn3Cc2ccco2)cc1 | . | . | . | . | -15 | .
COc1ccc(/C(C)=N\Nc2nc(-c3ccccc3)cc(=O)[nH]2)cc1 | 0.93µM* | -1 | ? | 8 | 14 | 0.59µM*
Cc1cc(C(=O)CSc2ccc3c(c2)OCCO3)c(C)n1C1CC1 | 99% | 92* | -25% | 67* | 17 | 77%
N=c1n(CCN2CCCCC2)c2ccccc2n1CC(=O)c1ccc(Cl)c(Cl)c1 | 1.5µM* | 18 | ? | 2 | -19 | 2.6µM*
CCCC(=O)Nc1ccc(NC(=O)C2CC2)cn1 | 32% | 17 | 1% | 26* | -27 | .
COc1cccc(C2C(C(N)=O)=C(C)Nc3ncnn32)c1 (stereo not given) | . | . | . | . | 9 | .
CCCNC(=O)Nc1ccsc1C(=O)OC | -5% | 31 | -5% | -2 | -31 | 6%
CCOc1cc2c(cc1OCC)C(c1c(F)cccc1Cl)CC(=O)N2 (stereo not given) | . | . | . | . | -14 | .
CC(/C=N/NC(=O)c1cc(-c2ccc(Cl)cc2)nc2ccccc12)=C\c1ccco1 | . | -11 | ? | -3 | -83* | ?
C/C=C/c1ccc(OCCCNC2CCCC2)c(OC)c1 | ? | -8 | 0.89µM* | -7 | 1 | .
C[n+]1ccc(CC2C(=[N+]([O-])[O-])C=Nc3ncnn32)cc1 (stereo not given) | 13% | -13 | 10% | -1 | 21 | 6%
COc1ccc(Cl)cc1C(=O)CSc1nnnn1C1CCCCC1 | -24% | 16 | ? | 2 | -62* | 10%
Cc1ccc(NC(=O)C2CCCCC2)cc1C | ? | . | -1% | . | -21 | 31%
Cc1ccc(S(=O)(=O)N(C)CC(=O)NNC(=O)CCNS(=O)(=O)c2cccc(C)c2)cc1 | . | . | 5% | . | -23 | .
CNc1oc(/C=C/c2cccc(OC)c2)nc1C#N | 69% | 99* | 17% | 35* | . | 165%
CN1CCN(C(=O)/C(=C/c2cn(S(=O)(=O)N(C)C)c3ccccc23)NC(=O)c2ccccc2)CC1 | ? | -11 | -9% | -3 | -38 | 12µM*
O=C(NCC1CCCO1)C1CCCN1C(=O)Nc1ccc(Cl)cc1 (stereo not given) | 20% | 14 | 15% | -3 | -30 | 37%
Cc1cc(=O)n2[nH]c(-c3ccc(F)cc3)cc2n1 | 42% | 51* | -4% | 25* | 52 | 60%
CN(Cc1ccccc1)C(=O)CCC(=O)N(C)Cc1ccccc1 | 81% | 113* | 4% | 32* | 36 | .
CCOc1ccc(-c2nnc(NC(=O)Cc3cc(OC)c(OC)c(OC)c3)o2)cc1 | -5% | 73* | -5% | 18* | 20 | 10%
COc1ccc(NC(=S)NC(NC(=O)c2cccc(Cl)c2)C(Cl)(Cl)Cl)c([N+](=O)[O-])c1 (stereo not given) | 3.3µM* | 16 | 11µM*! | -2 | -88* | ?
CCOc1ccc(NC(=O)CC2C(=O)N(c3cccc(C)c3)C(=O)N2Cc2cccs2)cc1 (stereo not given) | . | . | . | . | 10 | .
O=C(C[N+]1(CC#Cc2ccccc2)CCCCC1)c1ccc(Cl)cc1 | ? | -2 | -25% | 0 | -27 | -22%

Source: PubChem BioAssay
